# Experimental data published in PubChem BioAssay AID372 (MTDP, 2006).
# About 770 (0.77%) of roughly 100,000 compounds were called active. The entries come from a sample that favours actives as a whole. Unmarked numbers belong to inactive results. No stated cut-off is given here; in the data, active means inhibition above about 50%; inactive means the rest.
# Biological target: Gag-Pol polyprotein (Human immunodeficiency virus type 1 group M subtype B (isolate HXB2)) (UniProt P04585)
# Assay: RNase H inhibition, HIV 1 Gag Pol polyprotein, FRET biochemical assay, screening (AID 372)
# Settings: HIV-1 RT RNase H, FRET RNA/DNA substrate fluorescence; at 10 µM; active compounds read high
row,Structure (SMILES),inhibition
1,O=C1C(Cl)=CC(=NS(=O)(=O)c2ccc(Cl)cc2)C=C1Cl,28%
2,CCOc1ccc(NC(=S)NC(=O)/C=C/c2ccc(OC)cc2)c([N+](=O)[O-])c1,60% (active)
3,O=C(O)c1cccc(C(=O)O)c1N(c1ccccc1)c1ccccc1,40%
4,O=C(NC1CCCCC1)c1cccc(C(F)(F)F)c1,11%
5,O=[N+]([O-])c1ccc(OCCCN2CCCCC2)cc1,0%
6,O=C(c1ccccc1)N1N=C(c2ccccc2)CC1(O)C(F)(F)F (stereo not given),9%
7,CNC(=O)c1ccc(N(C)S(=O)(=O)c2ccccc2)cc1,2%
8,CCCn1c(O)c(N=NC(=O)C2COc3cc4ccccc4cc3O2)c2ccccc21 (stereo not given),34%
9,O=C1CC(c2ccc(Cl)cc2)CC2=C1C(c1ccccc1F)Nc1ccccc1N2 (stereo not given),0%
10,O=C1N/C(=N\N=C\c2ccccc2O)SC1Cc1ccc(Br)cc1 (stereo not given),16%
11,CCc1ccc2[nH]c3nc(NN)nnc3c2c1,5%
12,CC(C)COc1ccc(C(=O)Nc2ccc(-c3nc4ncccc4o3)cc2)cc1,8%
13,COc1ccc(/C=C2\SC(=S)N(C3CCCCC3)C2=O)cc1O,5%
14,Cc1ccc(F)cc1Nc1nnc(-c2cc3c(ccc4ccccc43)oc2=O)s1,5%
15,C=CCNC(=O)Nc1ccc2nc3c4ccccc4c4ccccc4c3nc2c1,51% (active)
16,COc1ccc2nc(N/C(N)=N/S(=O)(=O)c3ccc(C)cc3)nc(C)c2c1,5%
17,Brc1cccc(-c2nc(-c3cccnc3)no2)c1,28%
18,Cc1ccccc1-n1c(O)c(/C=C2\C=CC=N2)c(=O)[nH]c1=O,1%
19,CCc1ccc(N2C(=O)/C(=C/c3ccc(-c4ccc(F)cc4)o3)C(=O)NC2=S)cc1,26%
20,Cc1ccccc1N1C(=O)NC(=O)/C(=C\c2cccn2-c2ccc(Cl)cc2)C1=O,42%

row,Structure (SMILES),inhibition
1,CCCCOC(=O)c1cccc(-c2ccc(/C=C3\C(=O)N(c4ccc(S(N)(=O)=O)cc4)N=C3C)o2)c1,39%
2,COc1ccc(C(=O)Nc2sc3c(c2C(N)=O)CCCC3)cc1,17%
3,CCOc1ccc(C(=O)Nc2cc(Cl)cc(Cl)c2)cc1Br,1%
4,NC(=O)c1c(NC(=O)c2ccc(S(=O)(=O)N3CCCCC3)cc2)sc2c1CCCC2,53% (active)
5,O=C(COc1ccc(Br)cc1Cl)NCCc1ccccc1,16%
6,COc1ccc2c(c1)C1C=CCC1C(C(=O)O)N2 (stereo not given),25%
7,O=C(Nc1ccc(S(=O)(=O)Nc2ncccn2)cc1)c1cccnc1,8%
8,COc1ccccc1C1NC(=O)NC(C)=C1C(=O)OC(C)C (stereo not given),8%
9,COC(=O)c1ccccc1NS(=O)(=O)c1ccc(NC(C)=O)cc1,4%
10,Cc1ccc(N=Cc2ccco2)c(C)c1,29%
11,C=CCOc1ccccc1/C=N/NC(=O)c1cccc(I)c1,10%
12,O=C1NC(=O)C(=Cc2cn(-c3ccccc3)nc2-c2ccc(Br)cc2)C(=O)N1,59% (active)
13,Cc1cccc(N2C(=O)NC(=O)/C(=C\C=C\c3ccccc3[N+](=O)[O-])C2=O)c1,24%
14,COc1ccc(CN(CCC(c2ccccc2OC)C2CCOC(C)(C)C2)C(C)=O)cc1 (stereo not given),17%
15,Cc1cccc(C2C(=O)c3ccccc3C2=O)c1C,13%
16,COc1ccc(C(NC(=O)c2ccco2)c2ccc(OC)c(OC)c2)cc1 (stereo not given),23%
17,Cc1ccc2oc(-c3ccc(NC(=O)c4ccc5ccccc5c4)cc3)nc2c1,52% (active)
18,COc1ccccc1CNC(=O)c1cccc(N(C)C)c1,56% (active)
19,O=C(CCCN1C(=O)c2cccc3cccc(c23)C1=O)OCc1ccc2c(c1)OCO2,31%
20,COc1ccccc1/C=N\N(C)c1nc(-c2ccccc2)cc(-c2ccccc2)n1,17%

row,Structure (SMILES),inhibition
1,CN(C(=O)c1ccc(Cl)c([N+](=O)[O-])c1)c1ccccc1,17%
2,Cc1ccc(/C=C2\SC(=S)N(CCCC(=O)NCCc3ccccc3)C2=O)cc1,57% (active)
3,COc1ccc(/C(C)=N/NC(=O)c2ccncc2)c(OC)c1OC,5%
4,COc1ccc(I)cc1S(=O)(=O)Oc1cccc2ccc(C)nc12,25%
5,COc1cc(NC(=S)NC(=O)c2ccc(C)c(C)c2)ccc1NC(=O)c1cc2ccccc2o1,15%
6,Clc1cccc(OCCN2CCOCC2)c1Cl,0%
7,Cc1c(NC(=S)NC(=O)/C=C/c2ccccc2)cccc1-c1nc2ccccc2o1,36%
8,O=c1c(-c2ccccc2Cl)coc2cc(O)ccc12,19%
9,CS(=O)(=O)N(CC(=O)NCCSCc1ccc(Cl)cc1)c1ccc(Cl)cc1,55% (active)
10,CCc1ccc(-c2nc3cc(NC(=O)COc4ccc([N+](=O)[O-])cc4)ccc3o2)cc1,43%
11,O=C(Oc1ccc2oc(=O)sc2c1)c1ccccc1,6%
12,O=C1C(Cl)=C(Cl)C(=O)N1c1cccc(C(F)(F)F)c1,6%
13,O=C(Nc1cccc2ccccc12)/C(=C/c1ccccc1)c1ccccc1,28%
14,COc1cc(C=C2C(=O)N(C)C(=O)N(C)C2=O)ccc1OCCOc1ccc(C)cc1,11%
15,Cc1cccc(-c2nc(-c3cccnc3)no2)c1,27%
16,Cc1ccc(-n2c(/C=C/c3c(C)n(C)c4ccccc34)nc3ccccc3c2=O)cc1,0%
17,O=C1NC(=S)N/C1=C/c1ccc(-c2ccc([N+](=O)[O-])cc2Cl)o1,5%
18,Clc1cccc(-c2nnc(-c3ccc4c(c3)OCO4)o2)c1,15%
19,Cc1ccc(-c2nc(N/N=C/c3ccccc3)c3ccccc3n2)cc1,10%
20,N#CC1=C(N)OC2=C(C(=O)CC(c3ccccc3)C2)C1c1cccc(F)c1 (stereo not given),11%
